Several values for one entry are separate records, joined by “and”; a condition that tells them apart may be missing. Equal values may be shown once. Inconclusive results are not listed. Activity calls are given as the source filed them. Unless noted, the call rests on the fitted dose curve; in most records, active means well fitted curve in the direction sought with a large enough effect; inconclusive means small, poorly fitted or top-dose-only effect, or another doubt; inactive means no such curve, though single readings can be large; an effect the other way counts as inactive or inconclusive.
Experiments:
[1] = biological target: Catechol O-methyltransferase (Homo sapiens) (UniProt P21964); experiment: Confirmatory Screen for Target Class Profiling of Small Molecule Inhibitors of Methyltransferases (AID 1745852; calls by dose curve; further: potency means the concentration at half of the fitted maximal effect; on activity change, negative = inhibition: on the % scale 0 is the no-effect control and ±100 the full control effect); conditions: MTase-Glo luminescence, SAH detection, recombinant enzyme; measured here: COMT max response; stronger effect = lower value
Catechol O-methyltransferase (Homo sapiens), sequence (P21964 whole entry, looked up): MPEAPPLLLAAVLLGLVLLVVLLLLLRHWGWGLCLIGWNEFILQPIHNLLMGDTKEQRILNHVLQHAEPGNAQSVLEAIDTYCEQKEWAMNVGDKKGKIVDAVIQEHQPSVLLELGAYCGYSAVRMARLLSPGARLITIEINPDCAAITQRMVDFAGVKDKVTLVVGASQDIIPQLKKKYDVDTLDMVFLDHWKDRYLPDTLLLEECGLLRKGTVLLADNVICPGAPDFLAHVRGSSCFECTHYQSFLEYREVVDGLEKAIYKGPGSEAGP

[2] = biological target: Guanidinoacetate N-methyltransferase (Homo sapiens) (UniProt Q14353); experiment: as above; conditions: MTase-Glo luminescence, SAH detection, recombinant enzyme; activity change, negative = inhibition: at 57.3 µM (top of the series)
[3] = biological target: Nicotinamide N-methyltransferase (Homo sapiens) (UniProt P40261); experiment: as above; conditions: MTase-Glo luminescence, SAH detection, recombinant enzyme; measured here: NNMT max response; stronger effect = lower value
Nicotinamide N-methyltransferase (Homo sapiens), sequence (P40261 whole entry, looked up): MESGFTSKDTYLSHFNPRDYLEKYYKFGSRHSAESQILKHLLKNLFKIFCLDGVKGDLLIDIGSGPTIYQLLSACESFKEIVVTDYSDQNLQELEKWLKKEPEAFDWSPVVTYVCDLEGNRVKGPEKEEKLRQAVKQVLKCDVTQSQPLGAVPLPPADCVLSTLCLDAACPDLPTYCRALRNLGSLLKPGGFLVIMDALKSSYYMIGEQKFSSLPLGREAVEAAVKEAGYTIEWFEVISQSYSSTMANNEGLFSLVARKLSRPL

[4] = biological target: Phenylethanolamine N-methyltransferase (Homo sapiens) (UniProt P11086); experiment: as above; conditions: MTase-Glo luminescence, SAH detection, recombinant enzyme; measured here: PNMT max response; stronger effect = lower value
Phenylethanolamine N-methyltransferase (Homo sapiens), sequence (P11086 whole entry, looked up): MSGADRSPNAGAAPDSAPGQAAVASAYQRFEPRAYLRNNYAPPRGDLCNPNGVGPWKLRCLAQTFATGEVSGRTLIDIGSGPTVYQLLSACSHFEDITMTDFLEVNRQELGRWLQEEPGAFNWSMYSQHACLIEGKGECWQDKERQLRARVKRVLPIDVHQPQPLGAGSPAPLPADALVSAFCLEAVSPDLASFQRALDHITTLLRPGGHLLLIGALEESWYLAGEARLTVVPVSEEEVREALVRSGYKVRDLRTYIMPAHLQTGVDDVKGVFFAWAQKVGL

[5] = biological target: Rap guanine nucleotide exchange factor 4 (Homo sapiens) (UniProt Q8WZA2); experiment: Confirmatory qHTS for antagonist of cAMP-regulated guanine nucleotide exchange factor 4 (EPAC2) (AID 1645885); conditions: EPAC2 Rap1B-BODIPY-GDP exchange fluorescence, biochemical; series mostly up to 114 µM; further: nearly all actives have a fitted effect of over 25% in size; further: potency means the concentration at half of the fitted maximal effect; on activity change, negative = inhibition: on the % scale 0 is the no-effect control and ±100 the full control effect
Rap guanine nucleotide exchange factor 4 (Homo sapiens), sequence (Q8WZA2 whole entry, looked up): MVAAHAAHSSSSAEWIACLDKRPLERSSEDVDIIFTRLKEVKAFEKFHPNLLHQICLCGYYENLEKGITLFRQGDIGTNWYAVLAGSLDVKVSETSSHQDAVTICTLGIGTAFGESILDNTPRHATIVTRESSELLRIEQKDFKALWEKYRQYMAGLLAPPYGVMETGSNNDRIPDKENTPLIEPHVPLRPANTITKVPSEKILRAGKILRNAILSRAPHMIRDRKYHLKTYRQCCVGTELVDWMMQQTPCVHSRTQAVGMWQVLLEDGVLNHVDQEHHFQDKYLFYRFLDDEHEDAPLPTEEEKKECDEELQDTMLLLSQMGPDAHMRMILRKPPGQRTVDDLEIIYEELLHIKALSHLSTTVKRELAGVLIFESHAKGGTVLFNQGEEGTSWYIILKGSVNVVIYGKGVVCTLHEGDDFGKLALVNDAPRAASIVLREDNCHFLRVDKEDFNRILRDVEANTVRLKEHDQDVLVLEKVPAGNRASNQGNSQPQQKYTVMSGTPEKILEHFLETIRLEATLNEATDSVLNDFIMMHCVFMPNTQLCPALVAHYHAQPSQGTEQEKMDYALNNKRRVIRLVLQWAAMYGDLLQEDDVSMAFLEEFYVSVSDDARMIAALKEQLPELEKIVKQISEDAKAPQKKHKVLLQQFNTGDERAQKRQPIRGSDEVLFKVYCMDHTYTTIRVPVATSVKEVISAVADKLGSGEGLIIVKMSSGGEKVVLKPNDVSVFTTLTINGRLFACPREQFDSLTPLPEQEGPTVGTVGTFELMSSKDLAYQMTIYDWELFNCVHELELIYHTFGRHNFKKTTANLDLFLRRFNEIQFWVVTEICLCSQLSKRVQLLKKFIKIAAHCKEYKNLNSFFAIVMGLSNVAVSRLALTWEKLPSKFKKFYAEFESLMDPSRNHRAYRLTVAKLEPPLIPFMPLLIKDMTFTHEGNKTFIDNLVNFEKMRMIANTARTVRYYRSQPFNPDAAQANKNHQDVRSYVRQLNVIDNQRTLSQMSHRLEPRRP

[6] = biological target: Rap guanine nucleotide exchange factor 3 (Homo sapiens) (UniProt O95398); experiment: Counterscreen qHTS for antagonist of cAMP-regulated guanine nucleotide exchange factor 3 (EPAC1) (AID 1645888); conditions: Rap1B-BODIPY-GDP nucleotide exchange, fluorescence; series mostly up to 30.8 µM;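 further: fluorescence loss as bound BODIPY-GDP is released from Rap1B; % of control where 0% means no effect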
Rap guanine nucleotide exchange factor 3 (Homo sapiens), sequence (O95398 whole entry, looked up): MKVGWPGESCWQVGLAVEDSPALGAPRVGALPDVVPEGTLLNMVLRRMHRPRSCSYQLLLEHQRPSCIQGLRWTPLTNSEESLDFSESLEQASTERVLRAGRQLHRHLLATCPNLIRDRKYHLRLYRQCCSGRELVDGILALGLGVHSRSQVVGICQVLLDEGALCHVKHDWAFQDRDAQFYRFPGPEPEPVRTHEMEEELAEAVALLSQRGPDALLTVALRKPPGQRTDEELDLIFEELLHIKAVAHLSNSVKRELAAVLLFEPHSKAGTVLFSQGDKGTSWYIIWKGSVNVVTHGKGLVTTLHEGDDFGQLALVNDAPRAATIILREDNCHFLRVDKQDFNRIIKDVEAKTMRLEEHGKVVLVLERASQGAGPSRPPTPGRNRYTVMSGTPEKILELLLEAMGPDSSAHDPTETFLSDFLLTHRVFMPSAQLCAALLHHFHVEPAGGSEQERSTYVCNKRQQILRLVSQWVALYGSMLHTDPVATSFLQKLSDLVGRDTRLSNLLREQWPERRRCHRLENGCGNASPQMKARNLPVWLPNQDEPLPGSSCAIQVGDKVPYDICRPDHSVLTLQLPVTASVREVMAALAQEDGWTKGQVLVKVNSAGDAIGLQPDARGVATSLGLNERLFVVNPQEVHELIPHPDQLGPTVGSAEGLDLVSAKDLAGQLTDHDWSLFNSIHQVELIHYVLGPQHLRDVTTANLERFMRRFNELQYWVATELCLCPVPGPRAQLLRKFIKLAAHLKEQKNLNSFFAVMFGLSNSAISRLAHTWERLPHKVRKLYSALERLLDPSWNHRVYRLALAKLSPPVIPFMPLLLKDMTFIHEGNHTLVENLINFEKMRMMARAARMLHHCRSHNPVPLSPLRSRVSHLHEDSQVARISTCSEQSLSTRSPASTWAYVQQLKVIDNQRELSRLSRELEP
In short: (§1)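 Measured: fluorescence of BODIPY-GDP bound to Rap1B, which falls as exchange proceeds. Conditions include 50 uM competing GDP, 5 and 30 min reads, and a later cAMP challenge for antagonist detection.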

[7] = biological target: Rap guanine nucleotide exchange factor 3 (Homo sapiens) (UniProt O95398); experiment: Counterscreen qHTS for agonist of cAMP-regulated guanine nucleotide exchange factor 3 (EPAC1) (AID 1645889); conditions: EPAC1 Rap1B-BODIPY-GDP exchange, fluorescence; series mostly up to 30.8 µM; further: % of control where 0% means no effect; nearly all actives have a fitted effect of over 40% in size
In short: as §1

[8] = NCATS anti-infectives library activity on the primary C. elegans qHTS viability assay (AID 1745855; calls by dose curve; further: potency means the concentration at half of the fitted maximal effect); conditions: C. elegans worm area imaging, day 7
In short: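 Titration-based screen in worms: eggs hatched overnight in M9, L1 larvae fed TOP10 capsules in S medium with compound, incubated 21 °C for 7 days; fluorescent objects gated by size and intensity at days 0, 3 and 7.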

[9] = Viability counterscreen for antagonist of constitutive androstane receptor (CAR) against the NCATS DSHEA and TCM libraries (AID 1794837); conditions: CAR reporter cell line viability counterscreen, qHTS; series mostly up to 40 µM;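 further: compound exposure lasted 24 h before viability reading; 0% is about no effect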
In short: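 Fluorescence from CellTiter-Fluor reports live-cell protease activity in HepG2-CYP2B6-hCAR cells treated for 24 h with substances alongside 48 uM CITCO.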

Question: Which activity [1] does the source give for `Fc1ccc(C(OCCCc2cnc[nH]2)c2ccc(F)cc2)cc1` here?
Answer: 0.59%

Question: What about the activity change, negative = inhibition [2] of the same molecule?
Answer: 7.35%

Question: And the activity [3]?
Answer: -23.2%

Question: What about the activity [4] of the same molecule?
Answer: -0.346%

Question: Which Potency [5] does the source give for `CC(=O)[C@]1(O)Cc2c(O)c3c(c(O)c2[C@@H](O[C@H]2C[C@H](N)[C@H](O)[C@H](C)O2)C1)C(=O)c1c(O)cccc1C3=O` here?
Answer: inactive

Question: For `c1ccc(CCNc2nc(-c3ccccc3)cs2)cc1`, which Potency [5] is on record?
Answer: inactive

Question: Which results are given for `Oc1ccc(C2CNCc3sccc32)cc1O` (stereo not drawn)?
Answer: activity [1]: 133%; activity change, negative = inhibition [2]: 1.13%; activity [3]: -8.32%; activity [4]: 0.43%

Question: For `CCN(CC)CCCCNc1ncc2cc(-c3c(Cl)cccc3Cl)c(NC(=O)NC(C)(C)C)nc2n1`, which activity [1] is on record?
Answer: -7.59% and -2.1%

Question: And the activity change, negative = inhibition [2]?
Answer: 0.993% and 9.36%

Question: And the activity [3]?
Answer: -17.4% and -14.9%

Question: What about the activity [4] of the same molecule?
Answer: -6.92% and -0.98%

Question: For `CC1(C)[C@@H](O)CC[C@]2(C)[C@H]3C(=O)C=C4[C@@H]5C[C@@](C)(C(=O)O)CC[C@]5(C)CC[C@@]4(C)[C@]3(C)CC[C@@H]12`, which Potency [5] is on record?
Answer: 3.93 µM (active) and 2.48 µM (active)

Question: With `COc1ccc(Br)cc1S(=O)(=O)NC(=O)/C=C/c1ccccc1Cc1ccc2ccccc2c1` as the molecule, how does the activity [1] read?
Answer: 3.65%

Question: And the activity change, negative = inhibition [2]?
Answer: -3.05%

Question: And the activity [3]?
Answer: -14.5%

Question: And the activity [4]?
Answer: 0.509%

Question: Which activity [1] does the source give for `NO` here?
Answer: 3.62%

Question: What about the activity change, negative = inhibition [2] of the same molecule?
Answer: -5.54%

Question: What about the activity [3] of the same molecule?
Answer: -5.7%

Question: What about the activity [4] of the same molecule?
Answer: 4.25%

Question: Which activity [1] does the source give for `Oc1ccccc1O` here?
Answer: 160%

Question: And the activity change, negative = inhibition [2]?
Answer: -2.32%

Question: What about the activity [3] of the same molecule?
Answer: -3.91%

Question: And the activity [4]?
Answer: 8.37%

Question: Which Potency [5] does the source give for `Brc1c(Br)c(Br)c2n[nH]nc2c1Br` here?
Answer: 15.6 µM (active)

Question: With `Nc1cc(-c2ccncc2)c[nH]c1=O` as the molecule, how does the Potency [5] read?
Answer: inactive

Question: Which Potency [5] does the source give for `O=C1O/C(=C/Br)CCC1c1cccc2ccccc12` (stereo not drawn) here?
Answer: 49.4 µM (active)

Question: Which Potency [5] does the source give for `O=C1C(SCCO)=C(SCCO)C(=O)c2ccccc21` here?
Answer: inactive

Question: What about the outcome [6] of the same molecule?
Answer: inactive

Question: What about the activity [1] of the same molecule?
Answer: -43.3%

Question: What about the Potency [2] of the same molecule?
Answer: 4.85 µM (active)

Question: And the activity [3]?
Answer: -76.1%

Question: And the activity [4]?
Answer: -72.3%

Question: With `COC(=O)[C@H]1[C@H]2C[C@@H]3c4[nH]c5cc(OC)ccc5c4CCN3C[C@H]2C[C@@H](OC(=O)/C=C/c2cc(OC)c(OC)c(OC)c2)[C@@H]1OC` as the molecule, how does the Potency [5] read?
Answer: inactive

Question: What does the source list for `Cn1cc(C2=C(c3ccc(Cl)cc3Cl)C(=O)NC2=O)c2ccccc21`?
Answer: activity change, negative = inhibition [5]: 2.07% [at 12.7 µM] (inactive); outcome [6]: inactive

Question: Which activity change, negative = inhibition [5] does the source give for `N#C/C(=C\c1ccc(O)c(O)c1)C(=O)c1ccc(O)c(O)c1` here?
Answer: 16.6% [at 12.7 µM] (inactive)

Question: What about the outcome [7] of the same molecule?
Answer: inactive

Question: With `O=C1NC(=O)/C(=C/c2ccc(-c3ccc(F)cc3O)o2)S1` as the molecule, how does the Potency [5] read?
Answer: 9.87 µM (active)

Question: Which results are given for `O=[N+]([O-])c1ccc(CNc2nc(NCc3cccc(C(F)(F)F)c3)nc3nc[nH]c23)cc1`?
Answer: activity [1]: -6.92% and 9.66%; activity change, negative = inhibition [2]: -3.71% and 5.72%; activity [3]: -49.3% and -10.9%; activity [4]: -13.5% and 7.65%

Question: What does the source list for `Oc1cc2c(cc1O)CN(C(=S)NCCc1ccc(Cl)cc1)CCC2`?
Answer: activity [1]: 160%; activity change, negative = inhibition [2]: 2.52%; activity [3]: -17.6%; activity [4]: 0.243%

Question: For `COC(=O)C1=C(C)NC(C)=C(C(=O)OC)C1c1cccc(NC(=O)NCCCN2CCC(c3cccc(OC)c3)CC2)c1`, which activity [1] is on record?
Answer: -1.21% and -6.68%

Question: What about the activity change, negative = inhibition [2] of the same molecule?
Answer: 0% and 10.5%

Question: And the activity [3]?
Answer: -24.5% and -25.9%

Question: What about the activity [4] of the same molecule?
Answer: 0.516% and -5.06%

Question: With `CCOC(=O)C1=C(C)NC(C)=C(C(=O)OCC)C1c1c(F)c(F)c(F)c(F)c1F` as the molecule, how does the Potency [5] read?
Answer: 44.1 µM (active)

Question: Which activity [1] does the source give for `OCC1O[C@H]([S-])[C@H](O)[C@@H](O)[C@@H]1O.[Au+]` (stereo partly drawn) here?
Answer: -38.3%

Question: And the Potency [2]?
Answer: 4.85 µM (active)

Question: What about the activity [3] of the same molecule?
Answer: -21.4%

Question: What about the activity [4] of the same molecule?
Answer: -1.84%

Question: For `C#CCN1C(C)=C(C(=O)OC)C(c2cccc([N+](=O)[O-])c2)C(C(=O)OCC)=C1C` (stereo not drawn), which Potency [5] is on record?
Answer: 6.98 µM (active)

Question: With `CC[C@@H](C)[C@H]1O[C@]2(CC[C@@H]1C)C[C@@H]1C[C@@H](C/C=C(\C)[C@@H](O[C@H]3C[C@H](OC)[C@@H](O[C@H]4C[C@H](OC)[C@@H](O)[C@H](C)O4)[C@H](C)O3)[C@@H](C)/C=C/C=C3\CO[C@@H]4[C@H](O)C(C)=C[C@@H](C(=O)O1)[C@]34O)O2` as the molecule, how does the Potency [8] read?
Answer: 0.0058 µM (active)

Question: With `C[S+](CC[C@H](N)C(=O)O)C[C@H]1O[C@@H](n2cnc3c(N)ncnc32)[C@H](O)[C@@H]1O` (stereo partly drawn) as the molecule, how does the outcome [9] read?
Answer: inactive

Question: Which outcome [9] does the source give for `O=C(O)c1cc(O)c(O)c(O)c1` here?
Answer: inactive

— PubChem BioAssay (NCATS)
